The values that follow come from PubChem BioAssay AID504834 (National Center for Advancing Translational Sciences (NCATS), 2011).

Out of some 320,000 compounds screened, about 22,000 (6.9%) were called active. About 27% were inconclusive and are not listed. Shown is part of a subset that was picked to be rich in actives. Entries that show only a call come without a potency. Values without a mark were called inactive. Calls follow the shape of the dose curve; as a rule, active = well fitted inhibition curve with a large enough effect; inconclusive = small, poorly fitted or top-dose-only effect, or another doubt; inactive = no such curve, though single readings can be large or run the other way.
Potency is read from the fitted curve at half-maximal effect.

This test can be described thus: Primary qHTS for delayed death inhibitors of the malarial parasite plastid, 96 hour incubation. The following applies: P. falciparum luciferase reporter growth; series mostly up to 28.7 µM. The procedure, abridged:
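Cell-based qHTS: luciferase-tagged P. falciparum in erythrocytes (2% hematocrit, 0.05% parasitemia final) incubated with compounds for 96 hours, 37 C, 5% CO2; luciferase detection reagent then added and luminescence measured.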
In general terms: qHTS replaces the single test concentration by a dilution series.
Regarding `O=C(COc1ccc(Cl)cc1Cl)N/N=C/c1ccccn1`, the Potency entry was “inactive”.
The same measure, in the same setting: the entry for `Cc1ccc(NC(=O)CN2CCc3ccccc3C2)cc1C` is “inactive”.
Consider `CCOC(=O)c1oc2ccccc2c1NC(=O)c1cccs1`, for which the Potency entry is “inactive”.
As to `CSc1ncccc1C(=O)Nc1ccc(C)cn1`, the Potency entry is “inactive”.
Same read-out and setting: the entry for `O=c1[nH]c(SCc2cccc(F)c2)nc2ccccc12` is “inactive”.
Still for that read-out and setting: the figure for `O=C(CSC1=Nc2ccccc2C2=NC(CC(=O)NCc3ccco3)C(=O)N12)NCc1ccco1` (stereo not given) is 1.85 µM (active); for `Cc1ccccc1N1CCN(C2CCCN(C(=O)c3cn4c(C)cccc4n3)C2)CC1` (stereo not given) it is “inactive”; for `CCOC(=O)c1c(NC(=O)Cn2nc(C(F)(F)F)cc2C)sc2c1CCC2` it is “inactive”.
On to `Cc1cc(-c2ccc(C)c(S(=O)(=O)NCCCN(Cc3ccccc3)C(C)C)c2)on1`, for which the Potency entry is “inactive”.
With `COc1cc(NC(=O)c2ccccc2)c(OC)cc1NC(=O)Cc1ccccc1`, the Potency entry was “inactive”.
For `COc1ccc(CCNC(=O)Cn2c(=O)n(CC3CCCO3)c(=O)c3ccccc32)cc1OC` (stereo not given), the Potency entry was “inactive”.
For `Cc1cccc(S(=O)(=O)CC(=O)Nc2nc(-c3ccccc3)cs2)c1`, the Potency entry is “inactive”.
For `NS(=O)(=O)c1ccc(CNC(=O)c2cccc(S(=O)(=O)N3CCc4ccccc43)c2)cc1`, the Potency result was “inactive”.
On the same count and under the same terms, the entry for `O=[N+]([O-])c1ccc2c(c1)C(O)n1nc(-c3ccccc3)nc1S2` (stereo not given) is “inactive”; for `O=C(O)CC(c1ccccc1F)N1Cc2ccccc2C1=O` (stereo not given) it is “inactive”.
The same measure, in the same setting: the entry for `O=C(COc1ccc2ccc(=O)oc2c1)NCC(O)c1ccccc1` (stereo not given) is “inactive”.
Take `CCCn1nc(Oc2nc(NC(C)C)nc(N(C)C)n2)ccc1=O`: the Potency result was “inactive”.
For `CCC(=O)c1ccc(OCC(=O)Nc2ccc(N3CCCCC3)cc2)cc1`, the Potency result was “inactive”.
As to `CN1C(C(=O)NCC2CC2)CC2Cn3c(nc4ccccc43)C21` (stereo not given), the Potency result is “inactive”.
Same read-out and setting: the figure for `CCOC(=O)C1=C(C)Nc2sc(C(=O)c3ccc(Br)cc3)c(N)c2C1c1ccc(C(=O)OC)cc1` (stereo not given) is 6.57 µM (active).
Take `O=C(O)c1ccccc1-c1ccccc1C(=O)NCCc1ccccc1`: the Potency entry was “inactive”.
Regarding `COc1ccccc1C(=O)Nc1ccnn1C1CCN(Cc2cnn(C)c2)CC1`, the Potency result is “inactive”.
As for `Cc1ccc(-c2nc(-c3cccnc3)sc2CC(=O)Nc2ccc(C)c(Cl)c2)cc1`, the Potency was 11.7 µM (active).
Turning to `O=C(CN1C(=O)NC2(CCCCCC2)C1=O)NCc1cccs1`, the Potency result is “inactive”.
Regarding `COc1ccc(CNC(=O)CCCn2nc(C)c([N+](=O)[O-])c2C)cc1`, the Potency entry is “inactive”.
Turning to `Cc1cc(=O)n2nc(N3CCCC(C(=O)NCc4cccc(Cl)c4)C3)sc2n1` (stereo not given), the Potency entry was “inactive”.
On to `COc1ccc(-n2nnnc2SCC(=O)Nc2ccccc2)cc1`, for which the Potency result is “inactive”.
As to `CCOc1ccccc1NC(=O)C1CCCN(S(=O)(=O)c2ccccc2)C1` (stereo not given), the Potency result was “inactive”.
Turning to `O=C(Cc1cccs1)Nc1cccc(-c2nc3ccccc3[nH]2)c1`, the Potency entry is “inactive”.
With `O=C(Nc1ccccc1C(=O)O)c1ccc(N2C(=O)C3CC=CCC3C2=O)cc1` (stereo not given), the Potency entry is “inactive”.
With `COc1ccc2c(C)c(CCC(=O)NC3CC3)c(=O)oc2c1C`, the Potency is 4.15 µM (active).
For the compound `Cc1ccc(C)c(CN2CCC(CNC(=O)Nc3ccc(C)c(F)c3)CC2)c1`, the Potency entry is “inactive”.
`CCN1CCN(C(=O)c2ccc(CN(c3ccc(C)c(C)c3)S(C)(=O)=O)cc2)CC1`: the Potency is 10.4 µM (active).
The same measure, in the same setting: the entry for `S=C(NCc1ccco1)NCc1ccccc1Cl` is “inactive”.
In the case of `CCCCN(CC)C(=O)c1ccc2c(c1)OCO2`, the Potency entry is “inactive”.
Turning to `COc1ccc(C2=NS(=O)(=O)N(C)C(C(=O)N(C)Cc3ccccc3)=C2)cc1`, the Potency entry was “inactive”.
`COc1ccc(N2CC(NS(=O)(=O)c3ccc4ccccc4c3)CC2=O)cc1` (stereo not given): the Potency entry was “inactive”.
As for `N#Cc1nc(Cc2ccccc2)oc1NCCc1ccccc1`, the Potency entry is “inactive”.
As for `C=CCOc1ccc(/C=C/C(=O)OC(C)C(=O)Nc2ccc(NC(C)=O)cc2)cc1` (stereo not given), the Potency entry was “inactive”.
Regarding `O=C(Nc1cccn(Cc2ccccc2Cl)c1=O)NC1CCCCC1`, the Potency result was “inactive”.
For the compound `COc1cccc2sc(NNC(=O)c3nc4ccccc4s3)nc12`, the Potency was 9.28 µM (active).
As to `COc1ccc([N+](=O)[O-])cc1-c1nc2ccccc2nc1-c1ccccc1`, the Potency result is “inactive”.
The same measure, in the same setting: the same measure for `CCOC(=O)CNC(=O)CSc1ncccc1-c1nc2ccccc2[nH]1`: “inactive”; for `CCN(CC)C(=O)CC(c1ccc2c(c1)OCO2)c1c(OC)cc(OC)c2c(-c3ccccc3)cc(=O)oc12` (stereo not given): 11.7 µM (active); for `COc1ccc(NC(=O)CN(C)C(=O)c2n[nH]c3ccccc23)cc1`: “inactive”.
Consider `CCCCn1c(N)c(N(CCOC)C(=O)COc2c(C)cccc2C)c(=O)[nH]c1=O`, for which the Potency result was “inactive”.
`COc1ccc2[nH]c3ccc(OC)cc3c2c1`: the Potency entry was “inactive”.
`C=CCn1c(Oc2ccc(C(=O)OC)cc2)nc2c1c(=O)n(C)c(=O)n2C`: the Potency was 5.86 µM (active).
Regarding `COc1ccc(Cl)cc1NC(=O)CN(C)CC(=O)Nc1ccc2c(c1)OCO2`, the Potency result was “inactive”.
On to `Cc1cc([N+](=O)[O-])c(-c2ccc(/C=N/n3cnnc3)o2)cc1Cl`, for which the Potency entry is “inactive”.
On the same count and under the same terms, the same measure for `Oc1cc2c(cc1CN1CCN(c3ccccc3)CC1)OCO2`: “inactive”; for `N#Cc1ccsc1NC(=O)CN1CCN(S(=O)(=O)c2cc(Cl)ccc2Cl)CC1`: 4.15 µM (active); for `O=C(NCc1csc(-c2cccs2)n1)C1CC1`: “inactive”.
Consider `O=C(c1ccc(NS(=O)(=O)c2ccc3[nH]c(=O)[nH]c3c2)cc1)N1CCCCC1`, for which the Potency result was “inactive”.
On the same count and under the same terms, the entry for `CCOC(=O)c1sc2nc(C)[nH]c(=O)c2c1C` is “inactive”; for `CN1CCN(S(=O)(=O)c2cccc(C(=O)Nc3cccc(S(N)(=O)=O)c3)c2)CC1` it is “inactive”.
For the compound `Cc1ccc(-n2ncc3c2ncn2nc(-c4ccco4)nc32)c(C)c1`, the Potency entry is “inactive”.
For `Fc1cc(F)c2nc(N3CCOCC3)sc2c1`, the Potency is 3.7 µM (active).
In the case of `CCC1=Nc2cc(C(=O)NCCCN3CCOCC3)ccc2Sc2ccc(Br)cc21`, the Potency entry is “inactive”.
Turning to `COc1cc(NC(=O)C2=CC(c3ccco3)=NS(=O)(=O)N2C)cc(OC)c1OC`, the Potency entry is “inactive”.
Regarding `CC1CC(C)(C)CC2(C1)NC(=O)N(CC(=O)Nc1nccs1)C2=O` (stereo not given), the Potency entry is “inactive”.
The same measure, in the same setting: the same measure for `O=C(CC(c1ccccc1)c1ccccc1)NCC(O)c1ccc([N+](=O)[O-])cc1` (stereo not given): “inactive”; for `CC1CCC(NC(=O)CNC(=O)c2ccc3ccccc3c2)CC1` (stereo not given): “inactive”.
On the same count and under the same terms, the same measure for `Cc1ccc(C2SCC(=O)N2c2ccccc2)cc1` (stereo not given): “inactive”.
The same measure, in the same setting: the figure for `N/C(=N\OC(=O)N1c2ccccc2Sc2ccccc21)c1ccc(Br)cc1` is 10.4 µM (active); for `Cc1ccc(-c2cc(C(=O)NCc3cn(C)nc3C)c3cc(Br)ccc3n2)cc1` it is 13.1 µM (active); for `CCCc1cc(=O)oc2c(C)c(OCC(=O)NCc3ccccn3)ccc12` it is “inactive”.
Consider `CC(NC(=S)Nc1ccc(S(N)(=O)=O)cc1)c1ccc2c(c1)OCO2` (stereo not given), for which the Potency was 4.65 µM (active).
On to `CC1CC(=O)N(CC(=O)Nc2cccc(Cl)c2)c2ccccc2S1(=O)=O` (stereo not given), for which the Potency result was “inactive”.
The same measure, in the same setting: the same measure for `CC(=O)Nc1ccc(/C=C/C(=O)c2ccccc2)cc1`: “inactive”; for `Cc1ccc(C(NC(=O)N2CCCC2)C(Cl)(Cl)Cl)cc1F` (stereo not given): 8.28 µM (active); for `Cc1ccc(OCCNC(=O)CN2C(=O)NC3(CCCC3)C2=O)cc1`: “inactive”.
As for `CC(Sc1nnc(-c2ccccc2F)n1C1CC1)C(N)=O` (stereo not given), the Potency entry was “inactive”.
For `Cc1ccc(NC(=O)C2CC(c3ccc(F)cc3)=NO2)cc1` (stereo not given), the Potency was 4.15 µM (active).
With `O=C(/C=C/c1ccccc1[N+](=O)[O-])OCC(=O)N1CCCC1`, the Potency result was “inactive”.
On the same count and under the same terms, the entry for `COC(=O)c1ccc(CSc2nncn2C)cc1` is “inactive”; for `N#Cc1cccc(CN2CCC(=O)N([C@H](CO)c3ccccc3)CC2)c1` it is “inactive”; for `CC1(C)SC2c3ccccc3C(=O)N2[C@@H]1C(=O)NCc1ccco1` (stereo not given in full) it is 5.22 µM (active).
In the case of `Cc1cccc(NC(=O)c2cc(S(=O)(=O)N3CCC4(CC3)OCCO4)ccc2F)c1`, the Potency result is “inactive”.
In the case of `Cc1ccc(S(=O)(=O)NCc2nc3ccccc3c(=O)n2N)cc1`, the Potency entry was “inactive”.
On to `N#CC(C#N)=CN=c1ccn(Cc2ccc(Cl)cc2Cl)cc1`, for which the Potency is 1.17 µM (active).
For `Cc1ccc2c(c1)N(CC(=O)N1CCC(C)CC1)C(=O)c1cccnc1O2`, the Potency entry was “inactive”.
As for `CC(C)[C@H](NC(=O)N1CC(=O)Nc2ccccc21)C(=O)N[C@@H](Cc1c[nH]c2ccccc12)C(=O)O`, the Potency result is “inactive”.
The same measure, in the same setting: the same measure for `COc1ccc(C2OC(=O)CC2C(=O)NC(C)C)cc1` (stereo not given): 0.586 µM (active); for `N#Cc1ccccc1S(=O)(=O)N1CCN(Cc2c(O)ccc3ccccc23)CC1`: “inactive”.
With `CC1Cc2ccccc2N1C(=O)CSc1nnc(-c2ccc(S(=O)(=O)N3CCCC3)cc2)n1C` (stereo not given), the Potency entry was “inactive”.
Still for that read-out and setting: the entry for `O=C(CN1CCN(c2ccccn2)CC1)Nc1ccc(Br)cc1` is “inactive”; for `COc1ccc(C(=O)Nc2ccc(S(=O)(=O)Nc3onc(C)c3C)cc2)cc1OC` it is “inactive”.
For `COC(=O)c1ccccc1OCC(=O)N1CCN(c2ccc(Cl)cc2)CC1`, the Potency entry was “inactive”.
Still for that read-out and setting: the entry for `O=C(CN1C(=O)c2cccnc2Oc2ccc(Cl)cc21)Nc1ccc(F)cc1` is “inactive”.
Consider `C/C(=C/c1ccccc1)C(=O)N1CCN(c2ccccc2)CC1`, for which the Potency result is “inactive”.
As for `CCOCCCNC(=O)C(NC(=O)c1ccc(=O)[nH]c1)c1ccc(C)cc1` (stereo not given), the Potency entry is “inactive”.
Same read-out and setting: the entry for `CC(NC(=O)c1ccccc1SCC(=O)N1CCCC1)c1ccccc1` (stereo not given) is “inactive”.
For the compound `COc1ccc(/C=C/C(=O)c2cc(Br)ccc(=O)c2O)cc1`, the Potency was 10.4 µM (active).
For the compound `Cc1ccccc1-n1c(C)cc(/C=C2\NC(=O)NC2=O)c1C`, the Potency entry is “inactive”.
Consider `COc1cccc(-c2nn(-c3ccccc3)cc2/C=C(\C#N)C(=O)NCCCn2ccnc2)c1`, for which the Potency is 1.65 µM (active).
Still for that read-out and setting: the same measure for `Cc1noc(C)c1C(=O)OCC(=O)/C=C1\N(C)c2ccccc2C1(C)C`: “inactive”; for `CC1C(=O)N(Cc2ccccc2)c2ccccc2N1C(=O)c1ccccc1` (stereo not given): “inactive”.
With `CCCCN(C(=O)C(CCSC)N1C(=O)c2ccccc2C1=O)c1c(N)n(CCC)c(=O)[nH]c1=O` (stereo not given), the Potency result was “inactive”.
On the same count and under the same terms, the entry for `COc1ccc(/C=C/c2nnc(NC(=O)C(C)C)s2)cc1` is “inactive”.
Regarding `Cc1ccc2[nH]c(=O)c(-c3nc4c(C)cccn4c3NCc3ccco3)cc2c1`, the activity change, negative = inhibition is 10.9% [at 5.75 µM].
`COc1ccc(C(=O)NCCn2nc(C)cc2C)cc1OC1CCN(C(C)=O)CC1`: the Potency result was “inactive”.
For `OC(COc1cccc(OCC(O)CN2CCCC2)c1)CN1CCCC1` (stereo not given), the Potency entry is “inactive”.
Still for that read-out and setting: the figure for `COc1ccc(C)cc1S(=O)(=O)N(CC(=O)Nc1cccc([N+](=O)[O-])c1)c1ccc(C)cc1` is 11.7 µM (active); for `COCCn1c(N)c(NCc2ccccc2)c(=O)[nH]c1=O` it is “inactive”.
